This is a sample that favours compounds with a hit; in the whole collection about 13% have one here.
USP17 inh – human USP17-like deubiquitinase inhibition; inhibition, % at 50 µM; 47,000 tested, 6.5% active; A8MUK1; purified USP17, Ub-rhodamine cleavage fluorescence, 3 h
USP8 inh – inhibitors of human USP8 deubiquitinase. P40818. purified USP8, Ub-rhodamine cleavage fluorescence, 30 min. inhibition, % at 20 µM. 47,000 tested, 4.2% active. AID 1645853
USP10 block – inhibitors of human USP10 deubiquitinase. AID 1645856. 47,000 tested, 1.1% active. purified USP10, Ub-rhodamine fluorescence, 60 min. Q14694. inhibition, % at 20 µM
UCHL1 inh – inhibitors of human UCHL1 deubiquitinase; inhibition, % at 20 µM; P09936; purified UCHL1, Ub-rhodamine cleavage fluorescence; 47,000 tested, 0.2% active; AID 1645859
USP7 inh – human USP7 deubiquitinase inhibition; inhibition, % at 20 µM; purified USP7, Ub-rhodamine cleavage fluorescence; 47,000 tested, 0.3% active
USP30 inh – inhibitors of human USP30 deubiquitinase | 47,000 tested, 5.3% active | Q70CQ3 | inhibition, % at 25 µM | purified USP30, Ub-rhodamine cleavage fluorescence
Target sequence (Q70CQ3 whole entry, looked up): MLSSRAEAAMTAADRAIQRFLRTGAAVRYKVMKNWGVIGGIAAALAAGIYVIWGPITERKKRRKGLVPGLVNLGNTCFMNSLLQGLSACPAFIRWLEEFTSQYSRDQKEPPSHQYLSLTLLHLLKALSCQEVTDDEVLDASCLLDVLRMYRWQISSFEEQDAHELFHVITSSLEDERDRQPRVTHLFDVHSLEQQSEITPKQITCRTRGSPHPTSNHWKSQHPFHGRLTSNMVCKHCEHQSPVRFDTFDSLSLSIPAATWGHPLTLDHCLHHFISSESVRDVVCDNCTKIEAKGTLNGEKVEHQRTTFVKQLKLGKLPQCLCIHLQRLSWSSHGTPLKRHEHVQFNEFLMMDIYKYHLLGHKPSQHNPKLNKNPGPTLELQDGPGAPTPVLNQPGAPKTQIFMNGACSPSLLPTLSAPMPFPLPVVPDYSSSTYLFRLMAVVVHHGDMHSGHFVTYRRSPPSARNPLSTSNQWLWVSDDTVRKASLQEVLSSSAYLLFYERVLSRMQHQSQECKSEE
Active calls of the source: *. Rule as the data show it: active = inhibition above about 30%; inactive = the rest.

For O=C(c1ccco1)N(c1ccc(Oc2ccccc2)cc1)c1nc2ccccc2s1 the results were USP17 inh 44.6*, USP8 inh 6.8, USP10 block 3.0, UCHL1 inh 3.5, USP7 inh 9.3 and USP30 inh 16.5.
CC(=O)Nc1cc(C(=O)NC(C)c2ccccc2)c2ccc(C)nc2c1 (configuration not stated) was read as USP17 inh -3.7, USP8 inh 10.7, USP10 block -5.6, UCHL1 inh -2.1, USP7 inh -9.2 and USP30 inh -74.2.
`O=C(NCc1noc(C2CCCCC2)n1)C1CCCC1` gave USP17 inh -12.8, USP8 inh -0.6, USP10 block -1.2, UCHL1 inh -4.1, USP7 inh -4.9 and USP30 inh -7.9.
`CCOc1ccccc1NC(=O)CNc1cc(C(F)(F)F)ccc1N1CCOCC1` gave USP17 inh 17.1, USP8 inh 25.8, USP10 block 1.8, UCHL1 inh 3.3, USP7 inh 7.9 and USP30 inh 33.0*.
For Cc1cccc(NS(=O)(=O)c2ccc3onc(C(=O)N4CCOCC4)c3c2)c1 the results were USP17 inh 7.1, USP8 inh -0.2, USP10 block 4.6, UCHL1 inh 2.2, USP7 inh 8.1 and USP30 inh 22.1.
For NC(=O)c1nc(-c2cccnc2)nc2c1[nH]c(=O)n2-c1ccc2c(c1)OCO2 the results were USP17 inh 46.1*, USP8 inh 53.1*, USP10 block 25.3, UCHL1 inh 0.7, USP7 inh 7.0 and USP30 inh 15.9.
Cc1ccc(NC(=O)CN(C)C(=O)c2cn(-c3ccccc3)nc2-c2cccnc2)cc1 was read as USP8 inh -37.7, USP10 block -1.3, UCHL1 inh 0.1, USP7 inh -1.5 and USP30 inh -15.1.
Screening C[C@H]1C(=O)c2c(O)cc(O)cc2O[C@@H]1c1ccc(O)cc1 returned USP17 inh 16.8, USP8 inh 3.0, USP10 block 4.5, UCHL1 inh 3.5, USP7 inh 2.9 and USP30 inh 20.4.
For O=C(NC1(O)C(=O)c2ccccc2C1=O)c1ccc(-c2csnn2)cc1 the results were USP17 inh 84.7*, USP8 inh 92.8*, USP10 block 5.8, UCHL1 inh 19.1, USP7 inh -45.4 and USP30 inh 32.1*.
For CC(C)n1nccc1-c1cnc(CC2CCN(S(C)(=O)=O)CC2)cn1 the results were USP17 inh 12.9, USP8 inh 14.0, USP10 block 0.9, UCHL1 inh 2.2, USP7 inh 4.8 and USP30 inh 31.2*.
For CC(C)c1cc(Nc2ccc(O)cc2)n2nc(-c3cccnc3)nc2n1 the results were USP17 inh 19.3, USP8 inh 16.8, USP10 block 7.1, UCHL1 inh 0.1, USP7 inh 0.0 and USP30 inh 17.7.
Nc1nccc(/C=C/c2c(Cl)cccc2Cl)n1 was read as USP17 inh 31.5*, USP8 inh 18.9, USP10 block 10.0, UCHL1 inh 1.0, USP7 inh -10.6 and USP30 inh -7.8.
For CC(C)C(=O)N1CCc2cc(CNS(=O)(=O)c3ccccc3)ccc21 the results were USP17 inh 10.5, USP8 inh 18.0, USP10 block 2.0, UCHL1 inh 2.5, USP7 inh 5.9 and USP30 inh 21.9.
`CCC(=O)c1cn(CC(=O)Nc2cccc(C)c2)c2ccccc12` gave USP17 inh 7.2, USP8 inh 0.2, USP10 block -0.6, UCHL1 inh -2.5, USP7 inh -0.1 and USP30 inh 0.5.
For COc1ccc2occ(CC(=O)Nc3nnc(SC)s3)c2c1 the results were USP17 inh 32.9*, USP8 inh -0.2, USP10 block -4.3, UCHL1 inh -0.1, USP7 inh 0.4 and USP30 inh -56.0.
For CCOc1cccc2sc(N(Cc3cccnc3)C(=O)CCc3ccccc3)nc12 the results were USP17 inh 6.1, USP8 inh -1.6, USP10 block 7.9, UCHL1 inh 4.6, USP7 inh -62.5 and USP30 inh 79.8*.
Screening Cc1cccc(N2CC(c3noc(-c4ccccn4)n3)CC2=O)c1 (configuration not stated) returned USP17 inh 20.1, USP8 inh 16.5, USP10 block -0.8, UCHL1 inh 0.9, USP7 inh 1.3 and USP30 inh 22.2.
CCNc1nc(SCC(C)=O)nc2sc3c(c12)CCC(C)C3 (configuration not stated) was read as USP17 inh 58.2*, USP8 inh 2.0, USP10 block 4.8, UCHL1 inh 4.7, USP7 inh 0.2 and USP30 inh 34.0*.
Screening Cc1cc(=O)oc2cc(OCC(=O)Nc3cccc(Cl)c3)ccc12 returned USP17 inh 8.5, USP8 inh 6.9, USP10 block 9.4, UCHL1 inh -1.2, USP7 inh 7.6 and USP30 inh -45.8.
`CCOc1ccc(-n2ccnc(SCC(=O)Nc3ccccc3F)c2=O)cc1` gave USP17 inh 27.5, USP8 inh 57.3*, USP10 block 15.5, UCHL1 inh -3.1, USP7 inh 21.0 and USP30 inh 32.1*.
For CCOc1ccc(NC(=O)CN2CCN(Cc3cccc(C)c3)S2(=O)=O)cc1 the results were USP17 inh 1.6, USP8 inh 16.4, USP10 block -1.9, UCHL1 inh 2.9, USP7 inh 3.1 and USP30 inh 0.4.
`Cc1cccc2[nH]c3c(N4CCN(c5cccc(C(F)(F)F)c5)CC4)ncnc3c12` gave USP17 inh -14.8, USP8 inh 9.7, USP10 block 2.7, UCHL1 inh 6.0, USP7 inh 12.2 and USP30 inh -0.7.
`COc1ccc2[nH]c3c(NCCc4ccccc4OC)ncnc3c2c1` gave USP17 inh 33.7*, USP8 inh 1.4, USP10 block -11.9, UCHL1 inh -5.2, USP7 inh 1.3 and USP30 inh -23.3.
For CN1CC(=O)N2[C@H](Cc3c([nH]c4ccccc34)C2(C)C)C1=O the results were USP17 inh 16.0, USP8 inh -13.4, USP10 block -0.5, UCHL1 inh -1.0, USP7 inh -2.0 and USP30 inh 5.1.
Screening CC1CCc2c(sc(N)c2C(=O)NC2CCCC2)C1 (configuration not stated) returned USP17 inh -31.8, USP8 inh 37.1*, USP10 block -9.1, UCHL1 inh -18.7, USP7 inh -28.2 and USP30 inh -243.1.
For O=C(Nc1ccc(OC(F)(F)F)cc1)Nc1ccc(-n2ccc(C(F)(F)F)n2)cc1 the results were USP17 inh 1.7, USP8 inh 2.5, USP10 block 7.6, UCHL1 inh -0.8, USP7 inh 2.1 and USP30 inh 4.8.
For COc1ccc(N2C(=O)[C@@H]3Cc4c([nH]c5ccccc45)C(C)(C)N3C2=O)c(OC)c1 the results were USP17 inh 47.0*, USP8 inh -9.1, USP10 block 3.1, UCHL1 inh 3.1, USP7 inh 3.5 and USP30 inh -21.7.
